Assay results taken from ChEMBL document CHEMBL3988442, “University of Dundee, Small-Polar-MMV Screening Library” (2021).
For some assays here: Measured potencies and affinities stand elsewhere.

What was measured:
Set-up in all cases: scale not given: direction of the effect not stated beside the values
[1] = target: Protein translocase subunit SecA (Escherichia coli (strain K12)) (UniProt P10408); test: Assay to Identify E. coli SecA ATPase Inhibitors; assay type: functional; conditions: 30 µM
[2] = target: T1, Ubiquitin-activating enzyme e1, putative (Leishmania donovani (strain BPK282A1)) (UniProt E9BSI1); test: Leishmania donovani Ubiquitin Activating Enzyme (LdE1); assay type: functional; conditions: 30 µM
T1 sequence (whole entry): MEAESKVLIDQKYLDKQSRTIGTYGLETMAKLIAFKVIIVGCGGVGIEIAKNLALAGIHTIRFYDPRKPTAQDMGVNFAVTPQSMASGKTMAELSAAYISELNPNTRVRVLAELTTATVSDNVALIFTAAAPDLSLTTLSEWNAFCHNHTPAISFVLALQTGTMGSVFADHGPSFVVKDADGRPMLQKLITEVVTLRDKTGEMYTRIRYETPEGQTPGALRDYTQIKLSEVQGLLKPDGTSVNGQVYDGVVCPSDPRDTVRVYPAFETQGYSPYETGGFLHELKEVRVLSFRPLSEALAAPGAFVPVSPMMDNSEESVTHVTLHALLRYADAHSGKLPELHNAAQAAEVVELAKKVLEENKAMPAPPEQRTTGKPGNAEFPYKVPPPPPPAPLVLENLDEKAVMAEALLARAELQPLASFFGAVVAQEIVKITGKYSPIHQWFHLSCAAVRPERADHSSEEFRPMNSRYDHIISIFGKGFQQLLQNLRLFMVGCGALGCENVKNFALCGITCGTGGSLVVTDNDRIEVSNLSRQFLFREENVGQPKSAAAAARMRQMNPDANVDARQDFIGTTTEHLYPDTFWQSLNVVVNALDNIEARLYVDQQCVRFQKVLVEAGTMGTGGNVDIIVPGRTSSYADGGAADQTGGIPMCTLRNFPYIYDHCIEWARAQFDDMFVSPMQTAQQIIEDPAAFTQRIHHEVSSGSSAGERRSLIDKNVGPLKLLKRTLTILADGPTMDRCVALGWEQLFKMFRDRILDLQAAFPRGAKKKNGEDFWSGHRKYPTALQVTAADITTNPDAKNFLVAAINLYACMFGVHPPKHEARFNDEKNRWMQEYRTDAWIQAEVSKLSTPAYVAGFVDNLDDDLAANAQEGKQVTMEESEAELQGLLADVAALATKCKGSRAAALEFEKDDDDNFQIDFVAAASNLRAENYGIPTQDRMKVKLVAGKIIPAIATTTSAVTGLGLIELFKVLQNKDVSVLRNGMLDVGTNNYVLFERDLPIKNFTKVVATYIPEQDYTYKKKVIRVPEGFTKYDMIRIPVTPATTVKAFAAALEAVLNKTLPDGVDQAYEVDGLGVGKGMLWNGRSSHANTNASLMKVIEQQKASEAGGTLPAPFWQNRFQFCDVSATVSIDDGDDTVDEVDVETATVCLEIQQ

[3] = target: Sialic acid-binding Ig-like lectin 9 (Homo sapiens) (UniProt Q9Y336); test: Hs-Siglec9 ALPHAscreen SOP 20170721; conditions: 10 µM
[4] = test system: Trypanosoma cruzi; test: Trypanosoma cruzi phosphomannomutase and mannose-1-phosphate guanylyltransferase assay; assay type: functional; conditions: 10 µM
[5] = target: T2, Arginase-2, mitochondrial (Homo sapiens) (UniProt P78540); test: in vitro enzyme assay to detect the production of urea directly proportional to the activity of Arginase II; assay type: functional; conditions: 33.3 µM; note: in the data most compounds retested in dose-response had high values
T2 sequence (whole entry): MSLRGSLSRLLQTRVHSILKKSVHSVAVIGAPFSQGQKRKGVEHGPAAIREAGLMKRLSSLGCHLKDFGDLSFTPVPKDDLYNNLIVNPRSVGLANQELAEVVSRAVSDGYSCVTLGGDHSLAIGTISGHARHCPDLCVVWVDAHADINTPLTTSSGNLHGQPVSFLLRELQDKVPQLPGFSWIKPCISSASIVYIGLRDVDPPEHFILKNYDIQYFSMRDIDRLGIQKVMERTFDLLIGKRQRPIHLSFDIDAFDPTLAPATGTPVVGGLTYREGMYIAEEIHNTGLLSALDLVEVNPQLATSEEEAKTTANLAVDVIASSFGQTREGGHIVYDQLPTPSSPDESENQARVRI

[6] = target: T3, Proteasome subunit beta (Trypanosoma cruzi) (UniProt O96673); test: Trypanosoma cruzi proteasome chymotrypsin-like activity (TcProtChymo) assay.; note: in the data most compounds retested in dose-response had high values; assay type: functional; conditions: 9.37 µM
T3 sequence (whole entry): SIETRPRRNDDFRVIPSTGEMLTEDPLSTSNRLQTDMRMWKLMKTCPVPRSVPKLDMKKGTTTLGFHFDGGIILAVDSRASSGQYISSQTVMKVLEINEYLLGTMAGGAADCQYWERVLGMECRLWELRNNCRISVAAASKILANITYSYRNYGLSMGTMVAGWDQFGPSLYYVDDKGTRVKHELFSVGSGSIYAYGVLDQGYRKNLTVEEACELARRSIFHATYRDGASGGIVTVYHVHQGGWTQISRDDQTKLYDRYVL

[7] = species: Homo sapiens; test: To identify inhibition of the IFN signalling (Jak-Stat) pathway via expression of an eGFP reporter gene under the control of an IFN-stimulated response element (ISRE) containing MxA promoter.; assay type: functional; conditions: 30 µM
[8] = target: T4, Tyrosyl-tRNA synthetase, putative (Trypanosoma cruzi (strain CL Brener)) (UniProt Q4DSP6); test: Trypanosoma cruzi tyrosyl tRNA synthetase (TcYRS) _High Tyrosine SOP; assay type: functional; conditions: 30 µM; note: in the data most compounds retested in dose-response had high values
T4 sequence (whole entry): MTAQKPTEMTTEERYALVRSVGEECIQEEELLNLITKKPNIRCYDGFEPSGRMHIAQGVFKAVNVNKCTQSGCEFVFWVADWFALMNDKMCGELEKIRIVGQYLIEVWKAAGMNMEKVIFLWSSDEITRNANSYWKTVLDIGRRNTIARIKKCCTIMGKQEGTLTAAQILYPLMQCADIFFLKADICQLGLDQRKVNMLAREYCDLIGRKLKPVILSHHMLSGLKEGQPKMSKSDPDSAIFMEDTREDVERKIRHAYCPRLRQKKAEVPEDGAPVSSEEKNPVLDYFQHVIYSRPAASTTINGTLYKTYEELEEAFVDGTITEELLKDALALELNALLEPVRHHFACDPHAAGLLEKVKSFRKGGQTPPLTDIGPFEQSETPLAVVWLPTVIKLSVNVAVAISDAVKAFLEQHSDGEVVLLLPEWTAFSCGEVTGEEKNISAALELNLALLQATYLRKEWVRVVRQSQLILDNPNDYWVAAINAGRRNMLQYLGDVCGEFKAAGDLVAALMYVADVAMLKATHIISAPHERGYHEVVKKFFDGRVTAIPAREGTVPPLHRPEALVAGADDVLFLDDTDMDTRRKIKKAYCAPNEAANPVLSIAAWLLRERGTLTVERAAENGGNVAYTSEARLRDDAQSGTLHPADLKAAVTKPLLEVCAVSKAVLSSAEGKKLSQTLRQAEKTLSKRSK

[9] = target: T4, Tyrosyl-tRNA synthetase, putative (Trypanosoma cruzi (strain CL Brener)); test: Trypanosoma cruzi tyrosyl tRNA synthetase (TcYRS) SOP; assay type: functional; conditions: 30 µM
[10] = target: Chromo domain-containing protein 1 (Saccharomyces cerevisiae (strain ATCC 204508 / S288c) (Baker's yeast)) (UniProt P32657); test: ScCHD-1 Enzyme Inhibition Assay; assay type: functional; conditions: 30 µM; note: in the data most compounds retested in dose-response had high values
Chromo domain-containing protein 1 (Saccharomyces cerevisiae (strain ATCC 204508 / S288c) (Baker's yeast)), sequence (P32657 whole entry, the tested form may be a part): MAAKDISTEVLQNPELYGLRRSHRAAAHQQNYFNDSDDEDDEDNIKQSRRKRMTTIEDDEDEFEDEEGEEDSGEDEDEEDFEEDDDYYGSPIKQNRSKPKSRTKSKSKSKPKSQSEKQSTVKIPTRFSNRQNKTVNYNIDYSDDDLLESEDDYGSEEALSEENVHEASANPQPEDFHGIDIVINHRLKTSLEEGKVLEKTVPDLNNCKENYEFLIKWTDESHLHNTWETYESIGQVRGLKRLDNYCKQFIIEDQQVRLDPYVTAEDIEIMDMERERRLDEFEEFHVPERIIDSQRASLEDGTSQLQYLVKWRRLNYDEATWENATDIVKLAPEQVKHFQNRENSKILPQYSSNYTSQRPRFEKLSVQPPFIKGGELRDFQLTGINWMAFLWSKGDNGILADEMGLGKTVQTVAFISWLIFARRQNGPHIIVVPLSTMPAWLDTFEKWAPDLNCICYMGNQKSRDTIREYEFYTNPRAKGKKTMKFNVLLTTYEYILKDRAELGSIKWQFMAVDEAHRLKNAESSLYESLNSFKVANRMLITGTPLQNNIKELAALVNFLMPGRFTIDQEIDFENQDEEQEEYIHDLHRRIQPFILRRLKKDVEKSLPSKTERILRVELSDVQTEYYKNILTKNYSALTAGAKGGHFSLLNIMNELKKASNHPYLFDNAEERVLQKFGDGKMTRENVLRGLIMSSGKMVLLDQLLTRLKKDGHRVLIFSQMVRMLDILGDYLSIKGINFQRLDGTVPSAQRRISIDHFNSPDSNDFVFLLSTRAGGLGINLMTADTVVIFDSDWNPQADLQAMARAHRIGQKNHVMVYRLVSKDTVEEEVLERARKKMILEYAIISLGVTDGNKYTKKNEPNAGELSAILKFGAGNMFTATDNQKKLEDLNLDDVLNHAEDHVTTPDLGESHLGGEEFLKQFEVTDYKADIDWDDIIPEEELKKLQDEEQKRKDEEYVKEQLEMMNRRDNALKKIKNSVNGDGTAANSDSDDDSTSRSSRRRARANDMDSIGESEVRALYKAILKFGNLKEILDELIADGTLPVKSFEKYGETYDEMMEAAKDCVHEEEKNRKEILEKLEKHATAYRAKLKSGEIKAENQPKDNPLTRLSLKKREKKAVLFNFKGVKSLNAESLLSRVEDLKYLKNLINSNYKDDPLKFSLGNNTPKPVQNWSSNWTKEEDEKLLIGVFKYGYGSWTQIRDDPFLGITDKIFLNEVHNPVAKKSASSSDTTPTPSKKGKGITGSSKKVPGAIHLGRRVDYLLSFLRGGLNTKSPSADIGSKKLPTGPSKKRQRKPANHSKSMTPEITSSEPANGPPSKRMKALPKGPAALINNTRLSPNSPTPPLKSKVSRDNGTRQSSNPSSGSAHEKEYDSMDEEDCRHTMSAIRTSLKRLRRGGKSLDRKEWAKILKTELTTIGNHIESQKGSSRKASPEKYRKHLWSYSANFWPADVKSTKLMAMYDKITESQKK

Protein translocase subunit SecA (Escherichia coli (strain K12)), sequence (P10408 whole entry): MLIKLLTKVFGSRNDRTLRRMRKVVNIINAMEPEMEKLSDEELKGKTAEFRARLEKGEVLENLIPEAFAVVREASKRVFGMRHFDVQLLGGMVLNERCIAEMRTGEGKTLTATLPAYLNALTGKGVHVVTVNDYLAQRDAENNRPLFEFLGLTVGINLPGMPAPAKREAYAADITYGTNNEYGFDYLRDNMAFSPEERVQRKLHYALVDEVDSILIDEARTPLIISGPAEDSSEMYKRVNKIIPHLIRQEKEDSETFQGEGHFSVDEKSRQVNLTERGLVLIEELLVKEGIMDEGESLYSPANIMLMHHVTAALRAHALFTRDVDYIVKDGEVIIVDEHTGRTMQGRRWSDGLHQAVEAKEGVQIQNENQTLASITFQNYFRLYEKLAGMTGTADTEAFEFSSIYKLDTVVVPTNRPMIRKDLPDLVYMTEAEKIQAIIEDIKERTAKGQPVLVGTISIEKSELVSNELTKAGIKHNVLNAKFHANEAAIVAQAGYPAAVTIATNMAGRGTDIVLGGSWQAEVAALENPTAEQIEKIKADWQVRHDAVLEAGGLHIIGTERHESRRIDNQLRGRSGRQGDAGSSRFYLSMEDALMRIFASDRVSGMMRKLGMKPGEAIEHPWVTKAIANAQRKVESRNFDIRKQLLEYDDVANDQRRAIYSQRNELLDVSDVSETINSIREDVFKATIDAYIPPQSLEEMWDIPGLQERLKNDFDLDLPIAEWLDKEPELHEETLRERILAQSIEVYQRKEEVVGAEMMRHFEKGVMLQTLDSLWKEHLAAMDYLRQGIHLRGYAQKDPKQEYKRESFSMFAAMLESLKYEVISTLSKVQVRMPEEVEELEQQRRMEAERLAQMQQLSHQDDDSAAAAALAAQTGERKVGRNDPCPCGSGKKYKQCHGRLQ
Sialic acid-binding Ig-like lectin 9 (Homo sapiens), sequence (Q9Y336 whole entry): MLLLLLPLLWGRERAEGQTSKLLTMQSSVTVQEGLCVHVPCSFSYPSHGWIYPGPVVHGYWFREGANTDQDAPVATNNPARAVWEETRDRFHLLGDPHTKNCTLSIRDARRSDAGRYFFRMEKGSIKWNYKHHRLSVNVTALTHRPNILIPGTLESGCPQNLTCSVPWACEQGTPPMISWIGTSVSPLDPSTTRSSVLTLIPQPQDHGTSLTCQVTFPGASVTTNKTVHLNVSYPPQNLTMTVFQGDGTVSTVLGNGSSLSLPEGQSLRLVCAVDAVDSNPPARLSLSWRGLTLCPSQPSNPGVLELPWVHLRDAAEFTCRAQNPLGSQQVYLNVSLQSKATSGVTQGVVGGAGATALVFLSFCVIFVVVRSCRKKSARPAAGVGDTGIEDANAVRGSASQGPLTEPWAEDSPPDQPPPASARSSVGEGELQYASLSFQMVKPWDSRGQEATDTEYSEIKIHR

| SMILES | Percent Effect [1] [%] | Percent Effect [2] [%] | Percent Effect [3] [%] | Percent Effect [4] [%] | Percent Effect [5] [%] | Percent Effect [6] [%] | Percent Effect [7] [%] | Percent Effect [8] [%] | Percent Effect [9] [%] | Percent Effect [10] [%] |
| --- | --- | --- | --- | --- | --- | --- | --- | --- | --- | --- |
| Cc1ccc(N2CCC3(CCCN(C(=O)c4cccnc4)C3)C2)nn1 (stereo not given) | -10.1 | 1.3 | 11 | -3.41 | 0.405 | 16.1 | 2.17 | 0.526 | -10.3 | 0.442 |
| COCCCNc1nccc(-c2c[nH][nH]c2=O)n1 | -1.57 | 8 | -3.19 | -6.63 | -3.55 | 19.9 | 12.9 | -1.58 | 0 | -11.7 |
| COc1cc(C(=O)N2CCCS2(=O)=O)ccc1C | -4.9 | -2.67 | -1.38 | 4.82 | -3.99 | 14.7 | 1.35 | 4.74 | 10.3 | -8.07 |
| Cc1nc(C)n(CC2CCCN2Cc2cn3ccsc3n2)n1 (stereo not given) | 1.01 | 12.8 | -7.58 | -2.72 | -1.23 | 19 | 27.5 | 3.35 | 13.2 | -5.22 |
| O=C(CN1CCCC(c2ccc(C(=O)O)cc2)C1)NC1CC1 (stereo not given) | -9.44 | 5.41 | 8.6 | 7.08 | 8.04 | 1.2 | -14.3 | 6.92 | 12.2 | -1.84 |
| CCn1nc2c(cc1=O)CN(CC(=O)Nc1nc(C)c(C)s1)CC2 | -0.874 | 0 | 5.55 | -9.7 | 1.84 | 13.3 | 14.5 | 4.9 | 9.41 | -8.07 |
| Cc1nc(C)n(CC2CCCN2Cc2cn3c(C)cccc3n2)n1 (stereo not given) | -1.02 | 2.67 | 7.22 | 4.62 | 2.66 | 8.4 | -19.9 | 1.58 | 5.13 | -11.6 |
| O=C(c1ccc(C(F)(F)F)nc1)N1CCCC(n2cncn2)C1 (stereo not given) | 1.26 | -5.13 | -2.26 | 5.92 | 5.33 | 3.33 | -13.8 | -3.35 | 1.21 | -3.39 |
| O=C(NCC(=O)N1CCc2ccccc2C1)c1ccoc1 | -0.143 | 15.6 | -3.75 | -7.46 | 1.43 | 18.1 | 23.4 | 3.92 | 9.41 | -10.6 |
| NC(=O)c1cc(C2CCCN(CCCOc3ccccc3)C2)n[nH]1 (stereo not given) | 1.07 | -15.4 | 18.7 | -0.282 | 6.15 | 1.79 | 0.734 | 1.44 | -1.21 | -4.36 |
| Cc1cc(C(=O)O)cc(S(=O)(=O)Nc2ccc3c(c2)OCO3)c1C | -0.174 | 2.56 | -9.72 | 2.91 | 3.69 | 19.7 | -15.4 | -4.31 | 10.8 | -3.33 |
| Cc1nn(-c2ccccc2)cc1C(=O)N1CCCC(n2cccn2)C1 (stereo not given) | -2.22 | 13.3 | 4.19 | 1 | 7.09 | 9.07 | -2.62 | 4.74 | 12.8 | -12.7 |
| CCc1n[nH]c(C2CN(C(=O)c3nc(C)ncc3Cl)CCO2)n1 (stereo not given) | -2.86 | 7.79 | 9.79 | -2.24 | 1.43 | -0.351 | 2.84 | 2.94 | 7.06 | 2.12 |
| CC(C)(C)c1nnc(CN2CCn3c(nnc3C3CC3)C2)o1 | -1.7 | -2.67 | 0.00454 | -2.21 | 0.444 | 3.14 | 13.2 | 0.526 | 2.56 | 9.52 |
| CC(C)c1nccn1-c1cccc(C2CCCN2S(=O)(=O)N(C)C)n1 (stereo not given) | 1.33 | -17.3 | -5.7 | -2.76 | -1.77 | 14.8 | 39.9 | 4.23 | 10 | -18 |
| Cc1ncsc1CCC(=O)N1CCCC[C@H](N(C)C)C1 | -5.77 | 13.5 | 14.4 | 9.02 | 52.8 | 13.7 | 16.9 | 7.98 | 21.9 | -3.1 |
| CCn1cc(NC(=O)NCc2ccc(CN3CCOCC3)cc2)cn1 | 0.918 | 13 | 16 | -7.28 | -6.35 | 10 | 24.2 | 4.9 | 11.8 | -1.62 |
| COc1cc(C(=O)N2CCCS2(=O)=O)cc(Cl)c1OC | -4.13 | 24 | 3.41 | -0.602 | -4.88 | 9.07 | 7.8 | 4.74 | 15.4 | -12.8 |
| Cc1nc(COc2ccc(CNCC3CN(C)CCO3)cc2)cs1 (stereo not given) | -3.51 | 2.6 | 0.562 | -3.73 | 3.07 | 3.16 | 18.8 | -0.98 | -2.35 | -1.69 |
| Cc1cnn(C(C)C2CC2)c1NC(=O)c1ccncc1 (stereo not given) | -9.84 | -5.41 | -2.58 | -1.26 | 1.75 | 5.82 | -1.9 | -1.6 | 0 | -0.204 |
| Cc1ccc(-c2nc(CCNC(=O)CCN3CCOC3=O)co2)cc1 | -3.11 | 5.33 | 5.5 | -0.602 | 8.87 | 7.72 | 33.2 | 6.84 | 5.13 | -8.83 |
| COc1ccccc1OCC(=O)NS(=O)(=O)c1ccc(Br)s1 | -3.35 | 5.2 | 18.6 | -2.61 | 2.66 | 6.14 | 1.82 | -1.96 | 7.06 | -3.46 |
| Cc1ccc(N2CCCN(C(=O)c3c(C)oc(C)c3C)CC2)nn1 | -6.08 | 18.7 | 5.84 | 2.61 | -0.887 | 9.92 | 4.96 | 4.74 | 15.4 | -6.9 |
